Source: PubChem BioAssay AID1851 (National Center for Advancing Translational Sciences (NCATS), 2009)
Hit rate of the full screen: of about 16,000 compounds, about 4,000 (25%) were called active. About 26% were inconclusive and are not listed. Calls come from the whole dose curve; as a rule, active = well fitted curve in the direction sought with a large enough effect; inconclusive = small, poorly fitted or top-dose-only effect, or effect the other way; inactive = no such curve, though single readings can be large or run the other way. These entries were drawn from the full list.

Biological target: Cytochrome P450 2C9 (Homo sapiens) (UniProt P11712)
Test: Cytochrome panel assay with activity outcomes
Conditions: recombinant CYP, pro-luciferin dealkylation, luminescence, p450-cyp2c9; series mostly up to 57.1 µM; activity, negative = inhibition: at the top concentration
% is set by controls: 0 for no effect and ±100 for the full control effect.

Chain of Cytochrome P450 2C9 (Homo sapiens) (P11712 whole entry, looked up): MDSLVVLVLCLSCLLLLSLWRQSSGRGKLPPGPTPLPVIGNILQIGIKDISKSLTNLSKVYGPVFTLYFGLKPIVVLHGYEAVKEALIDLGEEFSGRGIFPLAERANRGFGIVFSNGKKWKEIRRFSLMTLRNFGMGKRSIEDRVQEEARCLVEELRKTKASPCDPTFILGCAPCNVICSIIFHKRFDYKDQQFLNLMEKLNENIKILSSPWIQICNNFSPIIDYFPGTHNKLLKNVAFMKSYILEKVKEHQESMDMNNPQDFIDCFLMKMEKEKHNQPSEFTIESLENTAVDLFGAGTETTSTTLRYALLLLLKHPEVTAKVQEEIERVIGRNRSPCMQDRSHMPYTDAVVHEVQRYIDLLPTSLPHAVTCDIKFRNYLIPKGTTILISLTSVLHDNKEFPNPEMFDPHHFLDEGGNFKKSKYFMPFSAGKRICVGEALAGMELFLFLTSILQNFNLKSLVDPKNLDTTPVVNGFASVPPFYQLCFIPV

AC50, inactive:
Cn1cc[nH]c1=S
N#Cc1cccc(NC(=O)N2CC3(CCN(C(=O)c4ccco4)CC3)C2)c1

AC50, active:
O=C(c1cnc(N2CCN(c3ncccn3)CC2)c2ccccc12)N1CCN(c2ncccn2)CC1 6.31 µM
C=CCSc1nc(Oc2ccccc2)c2sccc2n1 8.91 µM
COC(=O)c1ccc(C#CC(NP(=O)(c2ccccc2)c2ccccc2)c2ccccc2)cc1 (configuration not stated) 10 µM
Cc1cccn2c(/C=N/OCc3cccc(F)c3)c(-c3ccc(Cl)cc3)nc12 6.31 µM
CCOc1ccc(CN(C(=O)c2oc3ccccc3c2C)C2CCS(=O)(=O)C2)cc1 (configuration not stated) 8.91 µM
CCOCCCn1cnc2c(c1=O)c1nc3ccccc3nc1n2-c1ccccc1 15.8 µM
CC(Oc1ccccc1)C(=O)Nc1nc2c(s1)C(=O)CC(C)(C)C2 (configuration not stated) 6.31 µM
O=C(NCCCn1ccnc1)Nc1ccc(Cl)cc1 0.316 µM
CCCC[C@@H]1C[C@H]1C(NC(=O)c1cccs1)c1ccc(C(F)(F)F)cc1 (some centres not stated) 1.58 µM
COc1cccc(-c2nc(NCc3ccccc3)c3ccccc3n2)c1 1.26 µM
O=S(=O)(c1ccccc1)N1CCC[C@@]2(CCN(c3ccncc3)C2)C1 15.8 µM
COc1ccc(C)cc1NC(=O)CCC(=O)Nc1nnc(C(F)(F)F)s1 1.26 µM
COC(=O)[C@@]1(Cc2ccccc2)[C@H]2c3cc(C(=O)N4CCCC4)n(CC4CC4)c3C[C@H]2CN1C(=O)c1ccccc1 1 µM
O=C1c2cccc3c(Nc4ccccc4Cl)c([N+](=O)[O-])cc(c23)C(=O)N1CCO 2.82 µM
O=C(Nc1cccn(Cc2c(Cl)cccc2Cl)c1=O)c1ccc(Cl)cc1Cl 3.55 µM
CCC[C@@H]1C[C@@]1(CCC)C(NS(=O)(=O)c1cccc2cccnc12)c1ccc(Cl)cc1 (some centres not stated) 7.94 µM
COc1ccc(-c2noc(C3CCCN(C(=O)c4ccccc4OC)C3)n2)cc1OC (configuration not stated) 11.2 µM
COC(=O)c1ccc(NC(=S)N2CCN(Cc3cccc(C)c3)CC2)cc1 25.1 µM
Cn1c2c(c(=O)n(C)c1=O)C(C(F)(F)F)(C(F)(F)F)N=C(c1ccc(Cl)cc1)N2 2 µM
CCCCCC(=O)N1CCCC(c2nc(-c3ccc(OC)cc3)no2)C1 (configuration not stated) 3.55 µM

activity, negative = inhibition, inactive:
CC(=O)OC[C@H]1O[C@@H](O/N=C2/[C@H]3O[C@@H]3[C@@H](O)[C@H]3[C@H]2CCn2c(=O)n(-c4ccccc4)c(=O)n23)[C@H](OC(C)=O)[C@@H](OC(C)=O)[C@@H]1OC(C)=O 10.3% [at 11.4 µM]
Cc1ccc(S(=O)(=O)N[C@H](C(=O)O)C(C)C)cc1 -4.41% [at 11.4 µM]
CCC[C@H](Sc1nc(N)nc2nc[nH]c12)C(=O)O -1.85% [at 11.4 µM]
CN(C)c1ncc2nc(-c3cccs3)c(=O)n(-c3ccccc3)c2n1 -16.4%
COc1ccc(-n2c(=O)c(-c3cccs3)nc3cncnc32)cc1 -4.83%
COc1ccc(-n2c(=O)c(-c3ccccc3)nc3cncnc32)cc1 -26.2%
O=c1c(-c2ccc(F)cc2)nc2cncnc2n1-c1ccccc1 -21.2%
CCOC(=O)N/N=C1/C[C@@H](O)[C@@H](O)[C@@H]2[C@@H]3C(=O)N(C4CCCCC4)C(=O)[C@H]3CC[C@@H]12 -16.3% [at 11.4 µM]
COc1nc(Oc2ccc(/C=N/O)cc2)nc(N(C)C)n1 3.8%
O=C(O)C1CC2(C1)CC(C(=O)O)C2 (configuration not stated) -3% [at 11.4 µM]
O=S(=O)(/N=C(/Nc1ccccn1)c1ccccc1)c1ccccc1 -21.9%
CC(=O)N[C@@H]1CONC1=O -5.39% [at 11.4 µM]
CNc1nc(-c2ccccc2OC)nc2ccccc12 7.89% [at 2.29 µM]
C[C@H]1CN(CCO)CCN1c1ccccc1 -1.76% [at 11.4 µM]
COc1ccccc1CNc1cc(-c2cccnc2)ncn1 -0.576% [at 2.29 µM]
O=C1c2ccccc2C(=O)N1CCCSc1ccccc1 -22.7% [at 11.4 µM]
c1ccc(/C(=N/Nc2nc3ccccc3s2)c2ccccn2)cc1 -23.7% [at 11.4 µM]
O=C(O)C1(C(=O)O)CCN(S(=O)(=O)c2ccccc2)CC1 -9.03% [at 11.4 µM]
CC(=O)Nc1ccc(NC(=O)C/C(C)=N/NC(=O)C(=O)N2CCCC2)cc1 8.88%
CSc1nc2cc(S(=O)(=O)N3CCCCC3)ccc2s1 -29.2% [at 11.4 µM]
O=C(NC(=S)Nc1nc(-c2ccc(Br)cc2)cs1)c1cccnc1 -6.99%
O=C(O)CC[C@]1(C(=O)O)CCC(=O)c2ccccc21 -1.2% [at 11.4 µM]
Cc1oc(-c2ccccc2F)nc1CS(=O)(=O)CC(=O)NCCCN(C)C1CCCCC1 -21.4%
Cc1cc(N(CN2CCCC2=O)C(=O)c2ccc(F)cc2)no1 20.9%
O=C(O)[C@@H]1CS[C@@]2(CCCN(Cc3ccccc3)C2)N1 15.9% [at 11.4 µM]
Cc1noc(C)c1COc1ccc(C(=O)NCC2CCCO2)cc1 (configuration not stated) -19.7%
COc1cc(CNCCc2ccccc2)ccc1OCC(=O)NC(C)(C)C -0.348%
c1ccn(-c2ccc(N3CCOCC3)cc2)c1 -4.63%
C=CCN=C1CC(C)(C)CC(=O)/C1=C(/O)CCC(=O)OC -6.6%
Cc1ccccc1OCC(=O)OC1CCN(C)CC1 -10.2%
CCS(=O)(=O)N1CCC(C(=O)NCC2CCCO2)CC1 (configuration not stated) 35.7%
Cn1c(CCC(=O)Nc2ccc(N3CCOCC3)cc2)nc(=O)c2ccccc21 13.8%
CN1CCC(=C2c3ccccc3Sc3ccccc32)CC1 -1.54% [at 25.6 µM]
CC(C)NC(=O)N1CC2(CCN(C(=O)c3cc(C(F)(F)F)cc(C(F)(F)F)c3)CC2)C1 -19.4%
CC(C)CN1CCCC2(CCN(S(=O)(=O)c3ccccc3)CC2)C1 -5.62%
Cn1cc(-c2nc3cnc(N4CCOCC4)nc3n(C3CC3)c2=O)c2ccccc21 -6.78%
COc1cccc(-c2cc(N(C)Cc3ccco3)ncn2)c1 -6.29% [at 2.29 µM]
COc1ncc2nc(C)c(=O)n(C3CC3)c2n1 9.09%
NC(N)=NC(N)=Nc1ccccc1 -22.3%
CCOC(=O)N1CCC(NC(=O)C2CCN(S(=O)(=O)N3CCCC3)CC2)CC1 2.87%
